Screen size: about 330,000 compounds; about 7,700 (2.3%) were called active. Another 26% or so got no clear call; they are omitted. Calls come from the whole dose curve; as a rule, active = well fitted inhibition curve with a large enough effect; inconclusive = small, poorly fitted or top-dose-only effect, or effect the other way; inactive = flat fitted curve, though single readings scatter. What follows is part of a selection rich in actives, with near analogues and random picks from the rest. Where a call stands in place of a potency, no number is given.
Potency is the fitted concentration of half-maximal effect.

A short description of the assay: qHTS screen for small molecules that inhibit ELG1-dependent DNA repair in human embryonic kidney (HEK293T) cells expressing luciferase-tagged ELG1. Note: nearly all actives have a fitted effect of over 55% in size. As to conditions: HEK293T ELG1-luciferase reporter, luminescence, 16 h, DNA damage induced by 5-fluorouridine; series mostly up to 46.1 µM. In short, it runs like this:
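Quantitative HTS, concentration-response format. 2,000 cells/well co-treated with 5-fluorouridine and compound, 16 hr in 5% CO2 at 37 °C; ONE-Glo luminescence read after 30 min.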
Background: In qHTS, concentration-response curves come from the screen itself.
For the molecule `CC(C(=O)c1ccc(-c2ccccc2)cc1)[n+]1cccc(Br)c1` (stereo unspecified), the Potency entry is “inactive”.
Consider `COc1ccccc1C(=O)NCCC(=O)NCC(c1ccco1)N1CCCCC1` (stereo unspecified), for which the Potency entry is “inactive”.
In the case of `Nc1ncnc2c1ncn2[C@@H]1O[C@H](CNCc2cccn2-c2nccs2)[C@@H](O)[C@H]1O`, the Potency result is “inactive”.
With `Cc1ccc(CN2CC(C(=O)N3CCN(S(=O)(=O)c4ccccc4)CC3)CC2=O)cc1` (stereo unspecified), the Potency result was “inactive”.
With `O=C(NC1CCCC1)C(c1ccco1)N(C(=O)c1ccco1)c1ccc(F)cc1` (stereo unspecified), the Potency entry is “inactive”.
In the case of `Cc1ccc2c(c1)C(c1ccccc1)N(C(=O)c1ccc(F)cc1)CC(=O)N2` (stereo unspecified) it was “inactive”; in that of `Cc1ccc(NC(=O)N2CCC(c3nc4c(nnn4Cc4c(F)cccc4Cl)c(=O)[nH]3)CC2)cc1`, 18.4 µM (active).
For `Cc1ccc(-c2nn(-c3ccccc3)cc2C(=O)NCCCN2CCCC2=O)cc1` the value was “inactive”.
`CCN(c1ccccc1)S(=O)(=O)c1ccc(C(=O)Nc2nccs2)cc1`: the Potency entry was “inactive”.
As to `COc1cc(/C=N/NC(=O)c2cccnc2)ccc1OC(=O)c1cccc(Br)c1`, the Potency result is “inactive”.
Turning to `CC(C(=O)Nc1ccc(O)c(C(=O)O)c1)N1C(=O)/C(=C/c2cccs2)SC1=S` (stereo unspecified), the Potency result is “inactive”.
For the molecule `CCOc1ccc(NC(=O)c2cc(C)nc3ccccc23)cc1`, the Potency entry was “inactive”.
In the case of `Cc1ccc(NC(=O)CN(C)C(=O)c2cccc(S(=O)(=O)N3CCCC3)c2)cc1` it was “inactive”.
Consider `COc1ccc(S(=O)(=O)NCC(=O)NC2CC2)cc1OC`, for which the Potency result is “inactive”.
For `COc1ccc2nc(Nc3nc(-c4cc5ccccc5oc4=O)cs3)sc2c1`, the Potency is 3.66 µM (active).
For `C[C@H]1COC(=O)[C@H](CC(=O)OC(C)(C)C)C/C=C\C[C@@H](CC(=O)N[C@H](CO)Cc2ccccc2)C(=O)N1`, the Potency result was “inactive”.
Take `CCCn1c(C2CCCN2c2nc(-c3ccc(OC)cc3)cs2)nc2ccccc21` (stereo unspecified): the Potency result was “inactive”.
Regarding `Nc1nc(NCc2ccccc2)n(-c2ccccc2)n1`, the Potency result was “inactive”.
`COc1ccc(OC)c(Nc2nc3ccccc3n3cnnc23)c1`: the Potency was 14.6 µM (active).
Take `COc1ccc(NC(=O)Cn2ncn3c(cc4ccccc43)c2=O)c(OC)c1OC`: the Potency result is “inactive”.
For `COC(=O)C(C)Oc1ccc2c(c1)O/C(=C\c1cccc(Br)c1)C2=O` (stereo unspecified) the value was “inactive”; for `O=C1CCN(Cc2ccccc2)CCN1[C@H](CSc1ccccc1)c1ccccc1`, “inactive”; for `O=C1C=CN2CCCC2CC1` (stereo unspecified), “inactive”.
Turning to `Cc1cc2oc(=O)cc(CN3CCN(S(=O)(=O)c4cccs4)CC3)c2cc1C(C)C`, the Potency was 2.31 µM (active).
With `CCn1c(SCC(=O)NNC(=O)c2ccc(OC)cc2)nnc1C(C)C`, the Potency result is “inactive”.
On to `O=C(NC(=S)Nc1ccc(S(=O)(=O)N2CCOCC2)cc1)c1ccccc1[N+](=O)[O-]`, for which the Potency result was “inactive”.
For the molecule `CC(Oc1ccc(Cl)cc1Cl)C(=O)/C=C/N(C)C` (stereo unspecified), the Potency result was “inactive”.
Turning to `CCC(=O)Nc1nc(C)c(C(=O)Nc2cccc(Cl)c2)s1`, the Potency result was “inactive”.
Turning to `CCS(=O)(=O)c1ccc2oc(SCC(=O)N3c4ccccc4CC3C)nc2c1` (stereo unspecified), the Potency is 23.1 µM (active).
Consider `CCCN(CC1CC1)C(=S)NC(=O)c1ccccc1Br`, for which the Potency entry was “inactive”.
In the case of `COc1ccc(-c2nn(C)c(=O)c3ccccc23)cc1CNC(=O)C1CCCCC1` it was 20.6 µM (active); in that of `CCNC(=O)NC(=O)C(C)OC(=O)c1cc(S(=O)(=O)N2CCCCCC2)ccc1OC` (stereo unspecified), 23.1 µM (active); in that of `CCOC(=O)C1=C(CCc2ccccc2)NC(=O)NC1c1ccc2ccccc2c1` (stereo unspecified), “inactive”.
As for `Cn1c(SCC(=O)Nc2nccs2)nnc1-c1cccnc1`, the Potency entry is “inactive”.
On to `CCCCCN(C(=O)CCC(=O)OCCOc1ccc(OC)cc1)c1c(N)n(CCCC)c(=O)[nH]c1=O`, for which the Potency entry is “inactive”.
Take `NC(=O)c1cc(S(=O)(=O)NCCCc2ccco2)cs1`: the Potency entry was “inactive”.
On to `O=c1[nH]cccc1-c1nc2ccccc2n1Cc1ccc(Cl)cc1`, for which the Potency entry is “inactive”.
In the case of `C=C1CCC(N(O)c2cc(C)on2)C(=C)CCC2C1CC2(C)C` (stereo unspecified), the Potency entry is “inactive”.
For `O=C(CCC(=O)c1cccs1)NCc1ccccc1` the value was “inactive”; for `COc1ccccc1N1CC(C(=O)Nc2nnc(SCC(=O)NCC3CCCO3)s2)CC1=O` (stereo unspecified), “inactive”.
As to `CCc1cc2c(NC(Cc3ccccc3)C(=O)O)ncnc2s1` (stereo unspecified), the Potency entry was “inactive”.
As to `CNC[C@H](CC1CCCCC1)NC[C@H](NCCC1CCCC1)[C@H](C)O`, the Potency entry is “inactive”.
`COc1ccc(CNC(=O)CN(C(=O)c2csnn2)c2cnc3ccccc3c2)cc1`: the Potency result was “inactive”.
In the case of `O=C(Nc1cccc(Cl)c1)C1CCCN(c2cnccn2)C1` (stereo unspecified), the Potency entry was “inactive”.
Regarding `CC(=O)c1ccc(S(=O)(=O)N2CCN(C(=O)/C=C/c3ccc4ccccc4n3)CC2)cc1`, the Potency was 20.6 µM (active).
With `Cc1nc2cc(C(F)(F)F)ccc2n1CCNc1nc(-c2cc(Cl)c(N)c(Cl)c2)cs1`, the Potency result is “inactive”.
In the case of `COc1cc(OC)nc(S(C)(=O)=O)n1`, the Potency entry was “inactive”.
For the molecule `CN(CC(=O)Nc1ccc(OC(F)(F)F)cc1)C(=O)C1CCC1`, the Potency entry is “inactive”.
As to `O=S(=O)(Nc1cc(Cl)ccc1N1CCOCC1)c1ccccc1Cl`, the Potency result is “inactive”.
For `CCn1cc(C(=O)NCC2COc3ccccc3O2)c2cc(OC)c(OC)cc2c1=O` (stereo unspecified) the value was 14.6 µM (active); for `Cc1noc(C)c1CSCC(=O)N(CCC(C)C)c1c(N)n(Cc2ccccc2)c(=O)[nH]c1=O`, “inactive”.
Take `O=C(Nc1nnc(C2=COCCO2)o1)c1ccc([N+](=O)[O-])s1`: the Potency entry was “inactive”.
For `CCOC(=O)N1CCN(C(=O)Cn2cnc3ccccc3c2=O)CC1` the value was “inactive”; for `CCc1cc2c(NC3CCCC3)ncnc2s1`, “inactive”; for `N#Cc1c(NC(=O)CCCN2C(=O)c3ccccc3C2=O)oc(-c2ccccc2)c1-c1ccccc1`, 7.94 µM (active).
Consider `COc1cc(C(O)c2nc3ccccc3n2C)cc(OC)c1OC` (stereo unspecified), for which the Potency result was “inactive”.
For `Cn1nccc1CNC(=O)c1ccnn1C`, the Potency entry is “inactive”.
In the case of `COc1ccc(-c2c(C)cc3oc(=O)cc(-c4ccccc4)c3c2C)cc1F`, the Potency entry is “inactive”.
Turning to `CC(C)c1nc(N2CCOCC2)c(C#N)c2c1COC(C)(C)C2`, the Potency result was “inactive”.
Take `O=C1C=C(c2ccnc3cc(Cl)ccc23)C[C@@H](c2ccc3c(c2)OCO3)C1`: the Potency result is “inactive”.
On to `COc1ccc(Nc2ncnc3sc(-c4ccccc4)cc23)c(OC)c1`, for which the Potency entry is “inactive”.

The values above are taken from PubChem BioAssay AID504467 (National Center for Advancing Translational Sciences (NCATS), 2011).
